Bioassay records (PubChem BioAssay)
Tg IFNy HTS – blocks Toxoplasma gondii growth in the presence of IFN-gamma; actives 3.8% (n = 69,000); activity change, negative = inhibition, % (test concentration not listed); AID 1259416; Toxoplasma gondii growth in IFN-gamma-treated host cells; stronger effect = lower value; in the data active = activity change below about -70%, passing the limit was not always enough;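 note: host cells are HeLa cells infected with Toxoplasma gondii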
Each line names hits and unclear results; the compound was inactive in the other large screens; ! = a repeat was not active. Shown is part of a subset that was picked to be rich in hits.

CC(C)CC(NS(=O)(=O)c1ccc2[nH]c(=O)ccc2c1)C(=O)N1CCN(C)CC1 (stereo not drawn)	none
Cn1cnc(S(=O)(=O)N2CCCN(C(=O)OC(C)(C)C)CC2)c1	none
Cc1nnsc1C(=O)N(Cc1ccccc1)C(C)C	none
COc1ccc(-c2nc(Nc3ccccc3)c3ccccc3n2)cc1	none
CS(=O)(=O)N1CCC2OCCCC2(COCc2ccccn2)C1 (stereo not drawn)	none
Cc1c(C(=O)Nc2nc(-c3cnn(C)c3)cs2)sc2nc[nH]c(=O)c12	none
Cc1oc(-c2ccc(C(=O)NCc3ccccc3Cl)cc2)nc1CN1CCc2ccccc21	none
O=C(Nc1ccc(Sc2cccs2)cc1)c1ccc(Cl)cc1	none
COc1cccc(S(=O)(=O)Nc2ccc3c(c2)C(=O)N(C)C[C@@H](OC)[C@H](C)CN(Cc2ccccc2F)[C@H](C)CO3)c1	Tg IFNy HTS -97
c1csc(-c2nnc(Cc3ccncc3)c3ccccc23)c1	Tg IFNy HTS -91
Cc1ccc(NC2=CC(=O)c3sc(C)nc3C2=O)cc1	Tg IFNy HTS -76
CCO[C@H]1CO[C@@]2(CCCN(C(=O)c3ccncn3)C2)C1	none
COc1ccc(C2CCN(C(=O)N3CCOCC3)CC2)cc1	none
C=CCN1CC(C(=O)O)CN2CCN(Cc3csc(C)n3)CC2C1 (stereo not drawn)	none
Cc1cccn2cc(-c3ccc(NC(=O)CNC(=O)c4ccccc4)cc3)nc12	none
COC(=O)CN1C(=O)N(CCc2ccccc2)C2(CCN(Cc3ccncc3)CC2)C1=O	none
CCc1cn[nH]c1C1CCCN(C(=O)CCc2nc3ccc(F)cc3[nH]2)C1 (stereo not drawn)	none
CN(C)CCN(Cc1cccs1)Cc1coc2ccc(Cl)cc2c1=O	none
CC(C)NC(=O)N1CC[C@@H]2Oc3ccccc3S(=O)(=O)N(CC3CC3)[C@@H]2CC1	none
O=C1Cc2cc(-c3cccc(-n4cccn4)c3)ccc2N1	Tg IFNy HTS -92.9
COc1cccc(OCC(=O)NCCc2csc(-c3ccc(Cl)cc3)n2)c1	none
Cc1cc(C)n(-c2ncnc3c2nnn3Cc2ccccc2Cl)n1	none
Cc1cc(C(=O)NC2CCC3(CCC(=O)N3)CC2)no1 (stereo not drawn)	none
OCC1(CC2CCCCO2)CCN(c2nnnn2-c2ccccc2)CC1 (stereo not drawn)	none
COc1cc(C(=O)OCCCN2CCCN(CCCOC(=O)c3cc(OC)c(OC)c(OC)c3)CC2)cc(OC)c1OC	none
COc1ccc(C2Sc3ccccc3N=C3c4ccccc4CCC32)cc1 (stereo not drawn)	none
CCNS(=O)(=O)c1ccc(-c2oc3cc(S(=O)(=O)NCC)ccc3c2Cl)cc1	Tg IFNy HTS -78
C[C@@H]1CN([C@@H](C)CO)C(=O)c2cc(NC(=O)Nc3ccc4c(c3)OCO4)ccc2O[C@@H](C)CCCCO[C@H]1CN(C)S(=O)(=O)c1ccccc1	none
O=C(NC(=S)OCc1ccccc1Cl)c1ccco1	none
CC(C)NC(=O)N1CC[C@@H]2[C@H]1c1cc(-c3ccc(F)cc3)ccc1N(C)[C@@H]2CO	none
Cc1cc(C)n(CCCC(=O)Nc2nnc(-c3ccccc3F)s2)c(=O)n1	none
Nc1cc(-c2cnc3ccccc3n2)c2cc[nH]c2n1	Tg IFNy HTS -90.3
Cc1oc(-c2ccc(NC(=O)c3c(F)cccc3Cl)cc2)nc1Cn1cccn1	none
C#CCOC(=O)NC(=O)c1ccc(C(F)(F)F)cc1	none
CC1=C(C(=O)NCCCN2CCC(N3CCCCC3)CC2)C2(CCCCC2)OC1=O	none
CC(C)(C)OC(=O)N1CCCC(c2ccnc3cc(-c4cccc(F)c4)nn23)C1 (stereo not drawn)	none
CC(C)c1noc(C2CCCN2C(=O)c2cc(=O)c3ccccc3o2)n1 (stereo not drawn)	none
CN1c2ccc(C3=CCCCC3)cc2[C@@H]2[C@@H](CCN2C(=O)C2CCOCC2)[C@H]1CO	none
COc1ccc(S(=O)(=O)Nc2ccc3c(c2)C(=O)N([C@H](C)CO)C[C@H](C)[C@@H](CN(C)S(=O)(=O)c2ccc(Cl)cc2)OCCCC[C@@H](C)O3)cc1	none
COc1ccc(C2(NC(=O)c3cnc(N4CCOCC4)nc3)CCCC2)cc1	Tg IFNy HTS -80
CCOC(=O)c1ccc(Nc2nc3nonc3nc2NCc2ccco2)cc1	Tg IFNy HTS -102
CN(C)c1cc(C(=O)Nc2ccccc2OCC2CCCCO2)ccn1 (stereo not drawn)	none
Cc1cc2nc(C)c(CCC(=O)Nc3ncc(-c4ccccc4)n3C)c(C)n2n1	none
Cn1nc(C(=O)N2CCOCC2)c2c1CN(Cc1cccs1)CC2	none
CCOc1ccc2nc(SCc3ccccc3)c(C#N)cc2c1	Tg IFNy HTS -103
CCOC(=O)c1c(-c2ccccc2)noc1C(C)=O	none
CN1CCOCC2(CCCN(C(=O)Cc3cccs3)C2)C1 (stereo not drawn)	none
O=C1CCC2(CCN1)CCN(C(=O)c1cc3ccccc3[nH]1)CC2	none
COc1ccc(S(=O)(=O)Nc2ccc3c(c2)C(=O)N([C@@H](C)CO)C[C@H](C)[C@@H](CN(C)S(=O)(=O)c2ccc(Cl)cc2)OCCCC[C@H](C)O3)cc1	Tg IFNy HTS -130
Clc1ccc(SCc2csc(-c3ccno3)n2)cc1	none
CCC(COC(=O)Nc1cc(C)ccc1C)NC(=O)Oc1ccccc1 (stereo not drawn)	none
CCC(=O)Nc1ccc(S(=O)(=O)N2CCC3(CC2)Nc2cc(OC)ccc2-n2cccc23)cc1	none
c1cc(-c2cnccn2)c2cccnc2c1	none
Cc1oc(-c2ccccc2)nc1Cn1nnc(-c2nc(-c3cccc(C(F)(F)F)c3)no2)c1C	none
CCOC(=O)C1CCC(CNC(=O)N2CCC3(CC2)Nc2cc(F)ccc2-n2cccc23)CC1 (stereo not drawn)	none
COc1cc(NC(=O)NC2Cc3ccccc3C2)cc(OC)c1	none
COc1ccc2nc(NC(=O)COc3cccc(C)c3)sc2c1	none
CC(C)(C)c1nc(SCc2nc(-c3cccc(-n4cccc4)c3)no2)n[nH]1	Tg IFNy HTS -81
O=C(CC(F)(F)F)N1CCC2(CCCN(c3ncccn3)C2)CC1	none
COc1ccc(S(=O)(=O)N(C)C[C@@H]2OCCCC[C@H](C)Oc3ccc(NC(=O)Cc4ccccc4)cc3C(=O)N([C@H](C)CO)C[C@@H]2C)cc1	Tg IFNy HTS -92
O=C(NCCS(=O)(=O)c1ccc(F)cc1)C1(c2ccccc2F)CCOCC1	none
CSc1ccc(C2c3[nH]c4ccccc4c3CCN2C(=O)c2cccnc2)cc1 (stereo not drawn)	none
CC(=O)N1CCC2(CC1)CC(NC1CCOCC1)c1ccccc1O2 (stereo not drawn)	none
O=C(NCc1ccc(Cl)cc1)c1c(O)c2cccnc2n(-c2cccc(F)c2)c1=O	none
CCCN1CCN(c2ncnc3sc(C(=O)NCCc4c[nH]c5ccc(Cl)cc45)c(C)c23)CC1	Tg IFNy HTS -85
O=C1Cc2cc(Cl)ccc2N1	none
COc1ccc(N(C)c2ccc3ccc(C(=O)Cc4ccccn4)cn23)cc1	none
C[C@@H]1CCCCO[C@H](CN(C)S(=O)(=O)c2ccccc2)[C@H](C)CN([C@@H](C)CO)C(=O)c2cc(NC(=O)Nc3ccc4c(c3)OCO4)ccc2O1	none
COC(=O)c1cccc(NC(=O)c2c(O)c3cccnc3n(-c3ccc(F)cc3)c2=O)c1	none
COc1cc2c(cc1OC)[C@@H](C1CC=CCC1)N[C@@H](c1ccc(C)cn1)C2 (stereo partly drawn)	none
Fc1ccc(C(F)(F)F)cc1CN1CCCC1c1ccccn1 (stereo not drawn)	none
CN(C)CCOc1ccc(-c2nc(-c3ccc4c(c3)CC/C4=N\O)c(-c3ccncc3)[nH]2)cc1	Tg IFNy HTS -79
OCC1OC(n2cnc3c(NC4CCCC4)nc(Cl)nc32)C(O)C1O (stereo not drawn)	none
Cc1cc(C)cc(NC(=O)c2nc(Nc3ccccc3)c3ccccc3n2)c1	none
CN(C)c1ccc(C(=O)NCc2cccnc2)cc1	none
